# Experimental data published in paper PMC5540273 (PLoS ONE, 2017).
# Like-named read-outs stand apart in the source and are kept apart here.
# Assays:
# WNK1 = settings: concentration: 1 μM, replicates: in singlicate; n = 1
# WNK2 = settings: concentration: 1 μM, replicates: in singlicate; n = 1
# WNK3 = settings: concentration: 1 μM, replicates: in singlicate; n = 1
# WNK4 = settings: concentration: 1 μM, replicates: in singlicate; n = 1
# YANK1 = system: T1, YANK1; settings: concentration: 1 μM, replicates: in singlicate; n = 1
# T1 construct: gene STK32A
# YANK2 = system: T2, YANK2; settings: concentration: 1 μM, replicates: in singlicate; n = 1
# T2 construct: gene STK32B
# YANK3 = system: T3, YANK3; settings: concentration: 1 μM, replicates: in singlicate; n = 1
# T3 construct: gene STK32C
# YES = system: T4, YES; settings: concentration: 1 μM, replicates: in singlicate; n = 1
# T4 construct: gene YES1
# YSK1 = system: T5, YSK1; settings: concentration: 1 μM, replicates: in singlicate; n = 1
# T5 construct: gene STK25
# YSK4 = system: T6, YSK4; settings: concentration: 1 μM, replicates: in singlicate; n = 1
# T6 construct: gene MAP3K19
# ZAK = settings: concentration: 1 μM, replicates: in singlicate; n = 1
# ZAP70 = settings: concentration: 1 μM, replicates: in singlicate; n = 1
# p38-alpha = system: T7, p38-alpha; settings: n = 1
# T7 construct: gene MAPK14
# p38-beta = system: T8, p38-beta; settings: concentration: 1 μM, replicates: in singlicate; n = 1
# T8 construct: gene MAPK11
# p38-delta = settings: concentration: 1 μM, replicates: in singlicate; n = 1
# p38-gamma = system: T9, p38-gamma; settings: concentration: 1 μM, replicates: in singlicate; n = 1
# T9 construct: gene MAPK12
# [1] = concentration: 1 μM, replicates: in singlicate
# 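Further: KINOMEscan kinase panel screen.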
SMILES,%Inh (WNK1) [%],%Inh (WNK2) [%],%Inh (WNK3) [%],%Inh (WNK4) [%],%Inh (YANK1) [%],%Inh (YANK2) [%],%Inh (YANK3) [%],%Inh (YES) [%],%Inh (YSK1) [%],%Inh (YSK4) [%],%Inh (ZAK) [%],%Inh (ZAP70) [%],%Inh (p38-alpha; [1]) [%],%Inh (p38-beta) [%],%Inh (p38-delta) [%],%Inh (p38-gamma) [%],%Inh (p38-alpha; 1 µM) [%]
CNc1nccc(-c2ccc3c(N)n[nH]c3c2)n1 [GSK2206003],1,0,4,2,62,53,20,24,20,76,22,0,6,0,22,25,–
Nc1ncnc2scc(-c3ccc(NC(=O)Cc4cc(F)ccc4F)cc3)c12.O=C(O)C(F)(F)F [SB-731254-M],0,0,0,25,89,90.1,28,29,0,97.8,4,0,0,7,0,41,–
CCn1c(-c2nonc2N)nc2c(-c3ccccc3)ncc(OCCCN)c21.O=C(O)C(F)(F)F.O=C(O)C(F)(F)F [GSK260205],22,14,32,15,99.4,87,50,28,23,99.6,0,0,99.5,65,26,2,–
Cc1ccc(C)c(NC(=O)Nc2ccc(C)c(-c3ccc(C(=O)Nc4ccncc4)cc3)c2)c1 [GSK1398473],17,97.6,11,17,7,0,15,29,0,87,70,0,0,0,38,0,–
O=C(Nc1c(F)cccc1F)c1cc(C(=O)c2ccccc2F)c[nH]1 [GSK1326180],8,0,0,0,1,0,0,0,10,0,0,0,–,15,0,7,47
Cl.Cl.NCC(NC(=O)c1cc(-c2cccnc2)c(-c2ccnc3[nH]ccc23)s1)c1ccccc1 (stereo not drawn) [GSK1323434],2,0,80,50,26,0,14,18,17,84,7,0,31,0,21,32,–
CCNC(=O)/C=C/c1n[nH]c2cc(Sc3ccccc3C(=O)NC)ccc12,0,5,0,10,17,0,0,20,0,86,48,0,13,11,18,16,–
Cc1cc(-c2c(-c3ccc(F)cc3)ncn2CCCN2CCOCC2)nc(N)n1 [SB-222517],0,0,0,0,0,13,16,0,20,11,13,15,22,17,0,27,–
CCn1cnc2c(NCc3ccccc3)ncnc21 [SKF-96418],12,0,43,16,0,19,0,0,0,10,0,30,0,0,0,0,–
Cc1ccccc1CC(=O)N1CCc2cc(-c3cn(C)c4ncnc(N)c34)ccc21 [GSK2603346],18,25,50,8,7,0,22,18,54,84,0,0,0,0,27,0,–
COc1cccc(CC(=O)N2CCc3cc(-c4cn(C)c5ncnc(N)c45)ccc32)c1 [GSK2608899],21,52,54,12,13,0,8,16,17,96.9,0,0,0,0,48,0,–
Cc1ccc(-c2ccc3occ(-c4ccc(S(C)=O)cc4)c3c2)nn1 (stereo not drawn),0,18,0,0,0,1,24,0,1,4,0,13,0,10,0,0,–
Nc1ncc(-c2cn[nH]c2)c2scc(-c3ccc4c(c3)CCN4C(=O)Cc3ccccc3)c12 [GSK2593067],4,31,52,23,3,0,30,57,6,81,50,4,0,0,15,0,–
CN(C)CCOc1ccc(-c2cc(-c3ccc(Cl)c(O)c3)c(-c3ccncc3)[nH]2)cc1.Cl.Cl [SB-684387],11,21,47,33,26,28,0,55,13,27,20,20,54,70,19,23,–
COC(=O)Nc1nc2cc(Oc3ccc(NC(=O)Nc4cccc(SC)c4)cc3)ccc2[nH]1.Cl [GW697999],0,3,29,27,14,0,0,29,3,85,96.3,0,54,0,28,4,–
Cc1cccc(Nc2nc(NCCN)ncc2C(N)=O)c1 [GSK1292139],7,0,31,15,9,0,0,6,31,88,0,74,45,0,24,0,–
COC(=O)Nc1nc2ccc(Oc3ccc(NC(=O)Nc4cc(C(F)(F)F)ccc4F)cc3)cc2[nH]1.Cl [GW654607],25,27,26,15,21,0,100,48,25,97.2,98,0,88,70,65,9,–
Cl.O=C(Nc1ccc(Oc2ccc3[nH]c(NC(=O)c4ccco4)nc3c2)cc1)Nc1cc(C(F)(F)F)ccc1F [GW683134],2,0,14,9,2,0,14,61,0,92.9,99.2,0,65,74,39,0,–
CN1CCN(Cc2ccc(NC(=O)Nc3ccc(N(C)c4ccnc(Nc5ccc(CS(C)(=O)=O)cc5)n4)cc3)cc2)CC1.Cl [GW827654],36,45,42,0,19,0,6,0,7,100,21,52,0,0,0,48,–
COc1cccc(C2=C(Nc3cccc(O)c3)C(=O)NC2=O)c1 [SB-390771],13,25,7,35,0,0,2,15,16,43,38,5,0,0,45,18,–
c1ccc(Oc2ccc(Nc3ccnc4cc(-c5ccc(CN6CCCCC6)o5)ccc34)cc2)nc1 [GW567143],2,39,24,25,0,0,17,51,0,32,66,0,0,0,0,0,–
O=C(Nc1n[nH]c2nc(-c3ccccc3O)ccc12)C1CC1 [SB-711880],0,30,0,0,0,0,0,0,0,70,0,0,0,0,0,39,–
Cn1cc(-c2ccc3c(c2)CCN3C(=O)Cc2cc(F)cc(C(F)(F)F)c2)c2c(N)ncnc21 [GSK2635225],8,10,30,13,19,0,0,13,22,88,11,0,0,0,46,0,–
CCNc1nccc(-c2c(-c3ccc(F)cc3)ncn2C2CCN(C)CC2)n1,0,0,0,0,0,0,0,3,5,0,7,0,99.8,63,0,36,–
